From PubChem BioAssay AID1159580 (chemical genetic matrix, 2015)
Where “and” joins values, the source holds several entries; their conditions need not be identical. Identical values can stand only once. Among all 5,500 compounds or so, about 2,000 (36%) were called active. About 18% were inconclusive and are not listed. Cut-off read from the data, not from the text of the source: active = normalized growth mostly below about 0.91 (no sharp cut-off); inconclusive = no clear call, values can overlap the other calls; inactive = mostly above about 0.92. Some of the results follow.

Experiment: chemical genetic growth profiling, strain panel (AID 1159580);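 note: tested at 20 µM; growth read once vehicle control cultures reached saturation at 30 °C; 1 = growth at the plate median or of vehicle wells; lower values mean less growth of the strain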
Details: growth OD

Measured: normalized growth

CC(C)NNC(=O)c1ccncc1
inactive: S. cerevisiae deletion strains, locus YJR043C, strain POL32, hits give low values 1.01 | S. cerevisiae deletion strains, locus YJR075W, strain HOC1, hits give low values 1 | S. cerevisiae deletion strains, locus YKL068W, hits give low values 1.02 | S. cerevisiae deletion strains, locus YKL085W, strain MDH1 (second series), hits give low values 1.03 | S. cerevisiae deletion strains, locus YKL085W, strain MDH1, hits give low values 1.03 | S. cerevisiae deletion strains, locus YKL160W, strain elf1, hits give low values 1.01 | S. cerevisiae deletion strains, locus YKL190W, strain CNB1, hits give low values 1 | S. cerevisiae deletion strains, locus YKR001C, strain vps1, hits give low values 1.02 | S. cerevisiae deletion strains, locus YKR026C, strain gcn3, hits give low values 0.997 | S. cerevisiae deletion strains, locus YKR091W, strain srl3, hits give low values 1.01 | S. cerevisiae deletion strains, locus YLL001W, strain dnm1, hits give low values 1 | S. cerevisiae deletion strains, locus YLL026W, hits give low values 1.01 | S. cerevisiae deletion strains, locus YLL041C, strain sdh2, hits give low values 1.01 | S. cerevisiae deletion strains, locus YLR027C, strain aat2, hits give low values 0.996 | S. cerevisiae deletion strains, locus YLR039C, strain RIC1, hits give low values 1.02 | S. cerevisiae deletion strains, locus YLR058C, strain SHM2, hits give low values 1.01 | S. cerevisiae deletion strains, locus YLR102C, strain apc9, hits give low values 1.01 | S. cerevisiae deletion strains, locus YLR221C, strain rsa3, hits give low values 1.02 | S. cerevisiae deletion strains, locus YLR258W, strain gsy2, hits give low values 1.02 | S. cerevisiae deletion strains, locus YLR262C, strain YPT6 (second series), hits give low values 1 | S. cerevisiae deletion strains, locus YLR262C, strain YPT6, hits give low values 1.02 | S. cerevisiae deletion strains, locus YLR268W, strain sec22, hits give low values 1.03 | S. cerevisiae deletion strains, locus YLR320W, strain mms22, hits give low values 1.01 | S. cerevisiae deletion strains, locus YLR330W, strain CHS5, hits give low values 1.01 | S. cerevisiae deletion strains, locus YLR342W, strain FKS1 (second series), hits give low values 1.01 | S. cerevisiae deletion strains, locus YLR342W, strain FKS1, hits give low values 0.986 | S. cerevisiae deletion strains, locus YLR357W, strain rsc2, hits give low values 1.01 | S. cerevisiae deletion strains, locus YLR370C, strain arc18, hits give low values 1.01 | S. cerevisiae deletion strains, locus YLR371W, strain rom2, hits give low values 1 | S. cerevisiae deletion strains, locus YLR384C, strain iki3, hits give low values 0.995 | S. cerevisiae deletion strains, locus YLR418C, strain cdc73, hits give low values 1.04 | S. cerevisiae deletion strains, locus YML016C, strain PPZ1, hits give low values 1 | S. cerevisiae deletion strains, locus YML032C, strain rad52, hits give low values 1.02 | S. cerevisiae deletion strains, locus YML120C, strain ndi1, hits give low values 0.999 | S. cerevisiae deletion strains, locus YML124C, strain tub3, hits give low values 1.01 | S. cerevisiae deletion strains, locus YMR058W, strain fet3, hits give low values 1.03 | S. cerevisiae deletion strains, locus YMR078C, strain ctf18, hits give low values 1.01 | S. cerevisiae deletion strains, locus YMR125W, strain sto1, hits give low values 1.02 | S. cerevisiae deletion strains, locus YMR129W, hits give low values 1.01 | S. cerevisiae deletion strains, locus YMR205C, strain PFK2, hits give low values 1 | S. cerevisiae deletion strains, locus YMR223W, strain ubp8, hits give low values 1.02 | S. cerevisiae deletion strains, locus YMR231W, strain pep5, hits give low values 1 | S. cerevisiae deletion strains, locus YMR263W, strain SAP30, hits give low values 1.01 | S. cerevisiae deletion strains, locus YMR307W, strain GAS1, hits give low values 1.05 and 1 | S. cerevisiae deletion strains, locus YNL067W, strain RPL9B, hits give low values 1.01 | S. cerevisiae deletion strains, locus YNL071W, strain lat1, hits give low values 1.03 | S. cerevisiae deletion strains, locus YNL128W, strain TEP1, hits give low values 1.01 | S. cerevisiae deletion strains, locus YNL153C, strain GIM3, hits give low values 1.01 | S. cerevisiae deletion strains, locus YNL175C, strain NOP13, hits give low values 0.994 | S. cerevisiae deletion strains, locus YNL197C, strain WHI3, hits give low values 0.989 | S. cerevisiae deletion strains, locus YNL209W, strain ssb2, hits give low values 1.03 | S. cerevisiae deletion strains, locus YNL224C, strain SQS1, hits give low values 1.02 | S. cerevisiae deletion strains, locus YNL233W, strain BNI4, hits give low values 1.01 | S. cerevisiae deletion strains, locus YNL248C, strain rpa49, hits give low values 1.01 | S. cerevisiae deletion strains, locus YNL250W, strain rad50, hits give low values 1.02 | S. cerevisiae deletion strains, locus YNL271C, strain bni1, hits give low values 1.02 | S. cerevisiae deletion strains, locus YNL298W, strain CLA4, hits give low values 1.01 | S. cerevisiae deletion strains, locus YNL307C, strain MCK1, hits give low values 1.02 | S. cerevisiae deletion strains, locus YNL322C, strain KRE1 (second series), hits give low values 1.01 | S. cerevisiae deletion strains, locus YNL322C, strain KRE1, hits give low values 1 and 0.981 | S. cerevisiae deletion strains, locus YNR049C, strain mso1, hits give low values 1.01 | S. cerevisiae deletion strains, locus YNR052C, strain pop2, hits give low values 1.02 | S. cerevisiae deletion strains, locus YOL006C, strain TOP1, hits give low values 1.04 | S. cerevisiae deletion strains, locus YOL012C, strain htz1 1.02 | S. cerevisiae deletion strains, locus YOL147C, strain pex11, hits give low values 1.01 | S. cerevisiae deletion strains, locus YOR001W, strain rrp6, hits give low values 0.998 | S. cerevisiae deletion strains, locus YOR061W, strain CKA2, hits give low values 1.01 | S. cerevisiae deletion strains, locus YOR069W, strain VPS5, hits give low values 1.01 | S. cerevisiae deletion strains, locus YOR070C, strain gyp1, hits give low values 1.01 | S. cerevisiae deletion strains, locus YOR080W, strain dia2, hits give low values 1.01 | S. cerevisiae deletion strains, locus YOR083W, strain WHI5 (second series), hits give low values 1.01 | S. cerevisiae deletion strains, locus YOR083W, strain WHI5, hits give low values 0.998 | S. cerevisiae deletion strains, locus YOR106W, strain vam3, hits give low values 1.02 | S. cerevisiae deletion strains, locus YOR136W, strain idh2, hits give low values 1.02 | S. cerevisiae deletion strains, locus YOR144C, strain elg1, hits give low values 1.01 | S. cerevisiae deletion strains, locus YOR184W, strain ser1, hits give low values 1.04 | S. cerevisiae deletion strains, locus YOR265W, strain rbl2, hits give low values 1.01 | S. cerevisiae deletion strains, locus YOR270C, strain vph1, hits give low values 1.06 | S. cerevisiae deletion strains, locus YOR290C, strain snf2, hits give low values 1.01 | S. cerevisiae deletion strains, locus YOR316C, strain cot1, hits give low values 1.02 | S. cerevisiae deletion strains, locus YPL051W, strain arl3, hits give low values 1.01 | S. cerevisiae deletion strains, locus YPL055C, strain LGE1, hits give low values 1.02 | S. cerevisiae deletion strains, locus YPL078C, strain atp4, hits give low values 1.01 | S. cerevisiae deletion strains, locus YPL106C, strain sse1, hits give low values 0.991 | S. cerevisiae deletion strains, locus YPL240C, strain hsp82, hits give low values 1.02 | S. cerevisiae deletion strains, locus YPL241C, strain CIN2, hits give low values 0.995 and 0.982 | S. cerevisiae deletion strains, locus YPR119W, strain clb2, hits give low values 1 | S. cerevisiae deletion strains, locus YPR141C, strain kar3, hits give low values 1.01 | S. cerevisiae deletion strains, locus YPR163C, strain tif3, hits give low values 1.02 | S. cerevisiae deletion strains, locus YPR167C, strain met16, hits give low values 1.02 | S. cerevisiae deletion strains, strain wtn01, hits give low values 1.02 | S. cerevisiae strains, strain wild type, hits give low values 1.01
